GLD-1 TGE inh – GLD-1-TGE RNA interaction inhibition (C. elegans). Q17339. actives 0.44% (n = 320,000). AID 2280. purified GLD-1 + fluorescein TGE RNA, fluorescence polarization. inhibition, % at 5.96 µM;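 active = percent inhibition above a per-plate cutoff, the plate mean of test compounds plus 3 SD, cut at about 30% in these data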;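 note: 0% = DMSO wells with GLD-1 and probe and 100% = wells lacking GLD-1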
MEX-5 binding – C. elegans MEX-5 TCR-2 RNA binding activity; actives 0.38% (n = 300,000); MEX-5/FITC-TCR2 RNA binding, fluorescence polarization; active compounds read low; Q9XUB2; activity score (negative = inhibition of binding), % at 10 µM;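 active = inhibition past about -25% in most replicates, and total fluorescence under double the plate's negative control median, limit read from the data; inconclusive = replicates evenly split on the limit, or fluorescence at least double controls; inactive = too little inhibition in most replicates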;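 note: 0% = DMSO and -100% = 5 µM competing unlabeled TCR2 RNA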
MCL1-BIM inh – disrupts human MCL1 binding to BIM-BH3 peptide; actives 0.68% (n = 320,000); inhibition, % at 10.9 µM; GST-MCL1 / FITC-Bim-BH3 fluorescence polarization; Q07820;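 active = inhibition above the mean inhibition of all tested compounds plus 3 SD, set per campaign, cut at about 40% in these data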;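 note: 0% = DMSO wells and 100% = unlabeled Bim-BH3 peptide control; higher means more loss of mP so more displacement of Bim peptide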
Target sequence (Q07820 whole entry, looked up): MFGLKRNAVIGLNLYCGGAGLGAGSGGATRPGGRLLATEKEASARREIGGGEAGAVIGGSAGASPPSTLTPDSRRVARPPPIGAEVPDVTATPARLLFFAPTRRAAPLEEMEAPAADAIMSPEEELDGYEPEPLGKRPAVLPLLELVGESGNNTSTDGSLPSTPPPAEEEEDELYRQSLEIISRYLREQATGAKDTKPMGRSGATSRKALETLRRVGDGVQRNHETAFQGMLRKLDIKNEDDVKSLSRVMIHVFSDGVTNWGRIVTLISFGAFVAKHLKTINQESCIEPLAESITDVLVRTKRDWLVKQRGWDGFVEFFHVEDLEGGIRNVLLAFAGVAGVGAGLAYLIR
Bcl-xL primary – Bcl-xL (human) inhibition | GST-Bcl-xL / FITC-Bim BH3 peptide fluorescence polarization | inhibition, % at 10.9 µM | actives 0.7% (n = 320,000) | AID 2129;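 active = inhibition above the mean of all tested compounds plus 3 SD, cutoff set per campaign, cut at about 30% in these data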;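 note: 0% = DMSO wells and 100% = unlabeled Bim-BH3 peptide competitor; inhibitors lower millipolarization by displacing the labeled peptide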
Target sequence (Q07817 whole entry, looked up): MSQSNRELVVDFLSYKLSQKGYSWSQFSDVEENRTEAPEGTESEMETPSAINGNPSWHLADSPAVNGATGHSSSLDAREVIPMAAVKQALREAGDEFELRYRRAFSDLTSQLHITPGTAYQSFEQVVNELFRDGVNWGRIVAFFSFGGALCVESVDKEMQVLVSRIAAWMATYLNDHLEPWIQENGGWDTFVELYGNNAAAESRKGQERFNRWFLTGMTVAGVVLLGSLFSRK
LANA-H2B inh – blocks KSHV LANA binding to histone H2A/H2B; AID 2629; actives 0.6% (n = 320,000); Q9QR71; cell-free LANA-H2A/H2B peptide, fluorescence polarization; inhibition, % (test concentration not listed); in the data active = inhibition mostly above about 10%, no sharp cut-off; inactive = mostly below about 6.7%
Yeast superoxide – yeast age-related superoxide inhibition as caloric restriction mimetic; actives 0.18% (n = 330,000); S. cerevisiae aged cells, superoxide DHE fluorescence; active compounds read low; superoxide response (% of plate mean), % at 10 µM;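 active = superoxide response under a set limit, about three screen SD below normal, cut at about 65% in these data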;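 note: yeast aged for seven days with compound at 30 °C before DHE staining; 100% = average MFI of all compound-treated wells on the plate with controls excluded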
* marks the source's active call; other numbers are inactive results; ? = inconclusive; / = not tested or not shown; + = active, no number; ! = not active in a repeat. A selection: hits, their analogues and other compounds. The true share with any hit is near 1.9%.

SMILES | GLD-1 TGE inh | MEX-5 binding | MCL1-BIM inh | Bcl-xL primary | LANA-H2B inh | Yeast superoxide
CCN1C[C@]2(OC(=O)c3ccccc3NC(C)=O)CCC(OC)C34C5C[C@H]6C(OC)[C@]5(O)[C@](O)(C[C@@H]6OC)C(C[C@@H]32)[C@H]14 (some centres not stated) | 4 | 0 | -2 | 0 | -3 | 85
Cc1cccc(N2C(=O)NC(=O)/C(=C/c3cc4c(cc3[N+](=O)[O-])OCO4)C2=O)c1 | 77* | -69* | 119* | 118* | -3 | 91
Cc1ccc(Oc2cc(NN3CCCCC3)c([N+](=O)[O-])cc2[N+](=O)[O-])c([N+](=O)[O-])c1 | 3 | -2 | -2 | -2 | -1 | 89
NS(=O)(=O)c1ccc(-c2ccc(C=C3C(=O)NC(=S)NC3=O)o2)cc1 | -5 | -49* | -26 | -16 | 2 | 112
CN(C)C(=O)Oc1ccc2nnc3ccnn3c2c1 | 12 | -3 | 29 | 31* | 2 | 113
COC(=O)C1=C(c2ccc(-c3ccccc3)c(F)c2)C[C@@H]2CC[C@H]1N2C(=O)NCCOc1ccccc1Cl | 0 | / | -2 | 1 | 2 | 89
Cc1cc(OCC(=O)NC(Cc2ccc(Cl)cc2)C(=O)O)c2c3c(c(=O)oc2c1)CCCC3 (configuration not stated) | 0 | 1 | 4 | 1 | 4 | 110
Cc1cc(C)c(C(=O)N2CCC3(CC2)OCCO3)c(C)c1 | 5 | 3 | -5 | -3 | 28* | 114
CC(N)C(=O)OC(C)(C)Cc1ccc(Cl)cc1 (configuration not stated) | -1 | / | -2 | 5 | -13 | 96
CCOC(=O)c1c(/N=C/C2C(=O)NC(=S)NC2=O)sc(C)c1C | -13 | ? | -14 | -4 | -2 | 115
CCCOc1ccc(C(C)=O)cc1Cc1c(O)[nH]c(=S)[nH]c1=O | 3 | -4 | 11 | -2 | 16* | 99
O=c1[nH]c(=O)n(-c2cccc(Cl)c2)c(O)c1/C=N/c1ccccn1 | -13 | -29* | -18 | -14 | -3 | 121
Clc1cc(Cl)c(-c2cc(Cl)c(Cl)cc2Cl)cc1Cl | -5 | / | 5 | -2 | -54 | 101
COC(=O)C1=C(c2ccc(OC)c(OC)c2)C[C@@H]2CC[C@H]1N2C(=O)NCCCOC(C)C | 3 | / | 7 | 5 | -1 | 94
C[N+]1(C)[C@@H]2CC[C@H]1CC(OC(=O)C(CO)c1ccccc1)C2 (some centres not stated) | -1 | -1 | -4 | -1 | 37*! | 96
CN(C)c1ccc(C=C2C(=O)NC(=O)NC2=O)cc1[N+](=O)[O-] | 2 | -5 | 13 | 4 | 4 | 104
CCC(=O)c1ccc(OCC(=O)N2CCN(CC(=O)Nc3ccccc3C(F)(F)F)CC2)cc1 | -1 | / | / | / | 0 | 82
N#CC(C#N)=Cc1ccc(-c2ccccc2)o1 | -24 | -43* | -29 | 9 | -16 | 102
C[C@]12CCC3C(CC[C@H]4C[C@H](O)CC[C@]34C)C1C[C@H](O)[C@@H]2O (some centres not stated) | -4 | / | / | / | -2 | 84
O=C(N/N=C/c1c(O)n(Cc2ccco2)c(=O)[nH]c1=O)c1ccccc1O | -9 | -27* | 26 | 6 | 0 | 115
CCOP(=O)(OCC)C(O)c1ccc(OC)c(OC)c1 (configuration not stated) | 22 | 1 | 49* | 34* | 2 | 88
COC1=CC2[C@@H]3Cc4ccc(OC)c(O)c4[C@]2(CCN3C)CC1=O (some centres not stated) | 0 | / | / | / | -7 | 119
Cc1ccc(N)c(C)c1 | -9 | / | 4 | 3 | 37* | 116
COC(=O)C1=C(c2ccc(C(C)=O)cc2)C[C@@H]2CC[C@H]1N2C(=O)N1CCC(O)CC1 | -5 | / | 4 | 5 | 1 | 102
[N-]=[N+]=NC1C[C@H](n2ccc(=O)[nH]c2=O)O[C@@H]1CO (some centres not stated) | 5 | 1 | 14 | 4 | 0 | 100
SMILES | GLD-1 TGE inh | MEX-5 binding | MCL1-BIM inh | Bcl-xL primary | LANA-H2B inh | Yeast superoxide
CCN(C(=O)COC(=O)c1cc(C)n(C2CC2)c1C)c1ccccc1 | 2 | / | -7 | -6 | -1 | 111
Cc1ccc(-n2c(O)c(C=NCCCn3ccnc3)c(=O)[nH]c2=O)cc1 | -2 | 0 | -10 | -6 | 13* | 105
CCOP(=S)(OCC)Oc1nc(Cl)c(Cl)cc1Cl | 2 | / | 16 | 8 | + | 118
C=C1[C@H]2CC[C@H]3[C@]4(C)C[C@H](O[C@@H]5OC(CO)[C@@H](OSOOO)[C@H](OS(=O)(=O)O)[C@H]5OC(=O)CC(C)C)C[C@@H](C(=O)O)[C@H]4CC[C@]3(C2)[C@H]1O (some centres not stated) | 0 | / | / | / | 2 | 105
CCCn1cc2c3c(cccc31)C1CC(C)CN(C)C1C2 (configuration not stated) | / | -27* | / | / | / | /
COc1cccc(C2(O)CCN(CC(=O)Nc3nc(C)cs3)CC2)c1 | -7 | -51* | 8 | 9 | -3 | 101
Cc1cc(C)cc(-n2c(O)c(C=Nc3ccc(N4CCOCC4)cc3)c(=O)[nH]c2=S)c1 | -6 | -52* | -27 | -17 | 0 | 84
COc1ccc(/C=C/C(=O)c2c(O)n(CCC3=CCCCC3)c(=O)[nH]c2=O)cc1OC | -2 | -47* | -2 | -2 | -4 | 92
C/C=C/c1ccc2c(c1)OCO2 | -3 | / | -21 | -15 | 11* | 108
CN1C(=O)C(=Cc2sc(=O)n(-c3ccccc3)c2N2CCCCC2)C(=O)N(C)C1=O | / | -46* | / | / | / | /
CCCN1CCc2cc(O)cc3c2[C@H]1Cc1ccc(O)c(O)c1-3 | 1 | -82* | 37 | 32* | 2 | 94
CCCCCCn1c(=O)c(C(=O)Nc2nc(CC(=O)OCC)cs2)c(O)c2ccccc21 | 9 | 0 | 4 | 5 | 7 | 113
Cc1cc(OCC(=O)NCc2ccncc2)c2c3c(c(=O)oc2c1)CCC3 | 1 | 0 | 1 | 9 | 16* | 104
CCC/C=N/O | 2 | / | 1 | 4 | 32* | 83
Cc1cc(C(=O)OCC(=O)Nc2ccc(F)cc2F)c(C)n1C1CC1 | -4 | / | 2 | 0 | 146* | 107
CCOC(=O)c1c(/N=C/C2C(=O)NC(=S)NC2=O)sc2c1CCC2 | -192 | -31* | -85 | -92 | -4 | 102
Nc1ccccc1Cl | 7 | / | -1 | 4 | -10 | 120
N=Cc1c(O)n(-c2cccc(Cl)c2)c(=O)[nH]c1=O | 6 | 1 | -4 | -8 | 2 | 96
Nc1c(Br)cc([N+](=O)[O-])cc1[N+](=O)[O-] | -2 | / | 2 | 2 | 26* | 145
COC(=O)C1=C(c2ccc(F)cc2OCc2ccccc2)C[C@@H]2CC[C@H]1N2C(=O)NCCCOC(C)C | 3 | / | 7 | 1 | -4 | 103

Screening data deposited in PubChem by several laboratories.
